Laboratory results as given in PubChem BioAssay AID1159580 (chemical genetic matrix, 2015).
Screen size: about 5,500 compounds; about 2,000 (36%) were called active. Inconclusive results (about 18%) are left out. No stated cut-off is given here; in the data, active means normalized growth mostly below about 0.91 (no sharp cut-off); inconclusive means no clear call, values can overlap the other calls; inactive means mostly above about 0.92. Some of the results follow.

Assay: chemical genetic growth profiling, strain panel (AID 1159580);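 further: tested at 20 µM; growth read once vehicle control cultures reached saturation at 30 °C; 1 = growth at the plate median or of vehicle wells; lower values mean less growth of the strain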
Details: S. cerevisiae deletion strains, growth OD
[1] = locus YAL040C, strain CLN3, active compounds read low
[2] = locus YDR363W, strain ESC2, active compounds read low
[3] = locus YER002W, strain NOP16, active compounds read low
[4] = locus YNL175C, strain NOP13, active compounds read low
[5] = locus YNL197C, strain WHI3, active compounds read low
[6] = locus YNL224C, strain SQS1, active compounds read low
[7] = locus YOR083W, strain WHI5 (second series), active compounds read low

Measured: normalized growth

O=c1cc(-c2ccc(O)cc2)oc2cc(O)cc(O)c12
inactive: locus YAL021C, strain ccr4, active compounds read low 0.995 | locus YAL026C, strain drs2, active compounds read low 0.978 | locus YAL030W, strain snc1, active compounds read low 0.99 | [1] 0.976 | locus YBL061C, strain skt5, active compounds read low 1 | locus YBR009C, strain hhf1, active compounds read low 1.01 | locus YBR023C, strain chs3, active compounds read low 0.993 | locus YBR171W, strain sec66, active compounds read low 0.997 | locus YBR231C, strain swc5, active compounds read low 1 | locus YBR279W, strain paf1, active compounds read low 0.994 | locus YCL011C, strain gbp2, active compounds read low 0.999 | locus YCL016C, strain dcc1, active compounds read low 0.998 | locus YCL061C, strain MRC1, active compounds read low 1.01 | locus YCL069W, strain vba3, active compounds read low 0.989 | locus YCR088W, strain abp1, active compounds read low 0.987 | locus YDL005C, strain med2, active compounds read low 0.995 | locus YDL040C, strain nat1, active compounds read low 0.99 | locus YDR001C, strain nth1, active compounds read low 0.981 | locus YDR069C, strain doa4, active compounds read low 0.966 | locus YDR137W, strain rgp1, active compounds read low 1.04 | locus YDR159W, strain sac3, active compounds read low 0.975 | locus YDR195W, strain ref2 0.955 | locus YDR297W, strain sur2, active compounds read low 0.993 | locus YDR334W, strain swr1, active compounds read low 0.98 | locus YDR335W, strain msn5, active compounds read low 0.996 | [2] 0.998 | locus YDR392W, strain spt3, active compounds read low 0.922 | locus YEL003W, strain gim4, active compounds read low 0.997 | locus YEL037C, strain rad23, active compounds read low 0.981 | locus YEL061C, strain CIN8 (second series), active compounds read low 0.985 | [3] 0.987 | locus YER015W, strain faa2, active compounds read low 0.986 | locus YER016W, strain bim1, active compounds read low 0.98 | locus YER111C, strain swi4, active compounds read low 0.989 | locus YER155C, strain BEM2 (second series), active compounds read low 0.975 | locus YFR010W, strain ubp6, active compounds read low 0.966 | locus YGL167C, strain pmr1, active compounds read low 0.974 | locus YGL173C, strain kem1, active compounds read low 1 | locus YGL227W, strain vid30, active compounds read low 0.989 | locus YGL240W, strain doc1, active compounds read low 1 | locus YGL253W, strain hxk2, active compounds read low 0.973 | locus YGR229C, strain SMI1, active compounds read low 1.01 | locus YHR013C, strain ard1, active compounds read low 1.01 | locus YHR027C, strain rpn1, active compounds read low 0.997 | locus YHR030C, strain SLT2, active compounds read low 1.02 | locus YHR079C, strain IRE1, active compounds read low 0.996 | locus YHR142W, strain chs7, active compounds read low 0.98 | locus YJL092W, strain hpr5, active compounds read low 0.988 | locus YJL095W, strain BCK1 (second series), active compounds read low 0.996 | locus YJL095W, strain BCK1, active compounds read low 1.02 | locus YJL115W, strain asf1, active compounds read low 0.978 | locus YJL129C, strain trk1, active compounds read low 0.995 | locus YJL154C, strain vps35, active compounds read low 0.977 | locus YJL164C, strain tpk1, active compounds read low 1.03 | locus YJL166W, strain qcr8, active compounds read low 1.01 | locus YJL187C, strain SWE1, active compounds read low 0.998 | locus YJR066W, strain TOR1, active compounds read low 0.954 | locus YKL160W, strain elf1, active compounds read low 1.01 | locus YKR026C, strain gcn3, active compounds read low 0.972 | locus YKR091W, strain srl3, active compounds read low 0.985 | locus YLL001W, strain dnm1, active compounds read low 1.03 | locus YLL026W, active compounds read low 0.993 | locus YLL041C, strain sdh2, active compounds read low 0.997 | locus YLR027C, strain aat2, active compounds read low 0.998 | locus YLR113W, strain HOG1, active compounds read low 0.95 | locus YLR221C, strain rsa3, active compounds read low 0.992 | locus YLR258W, strain gsy2, active compounds read low 1 | locus YLR262C, strain YPT6 (second series), active compounds read low 1.05 | locus YLR320W, strain mms22, active compounds read low 1.01 | locus YLR342W, strain FKS1, active compounds read low 0.993 | locus YLR357W, strain rsc2, active compounds read low 0.918 | locus YLR370C, strain arc18, active compounds read low 0.981 | locus YLR384C, strain iki3, active compounds read low 0.98 | locus YML120C, strain ndi1, active compounds read low 0.984 | locus YMR058W, strain fet3, active compounds read low 0.97 | locus YMR125W, strain sto1, active compounds read low 0.973 | locus YMR129W, active compounds read low 0.989 | locus YMR205C, strain PFK2, active compounds read low 1.03 | locus YMR231W, strain pep5, active compounds read low 0.996 | locus YNL071W, strain lat1, active compounds read low 0.993 | [4] 1.01 | locus YNL183C, strain NPR1, active compounds read low 0.943 | [5] 0.981 | locus YNL209W, strain ssb2, active compounds read low 0.998 | [6] 0.982 | locus YNL248C, strain rpa49, active compounds read low 0.989 | locus YNL322C, strain KRE1 (second series), active compounds read low 0.977 | locus YNR049C, strain mso1, active compounds read low 0.989 | locus YOR001W, strain rrp6, active compounds read low 1 | locus YOR070C, strain gyp1, active compounds read low 1 | locus YOR080W, strain dia2, active compounds read low 0.986 | [7] 0.954 | locus YOR083W, strain WHI5, active compounds read low 1.02 | locus YOR106W, strain vam3, active compounds read low 0.999 | locus YOR231W, strain MKK1, active compounds read low 1.02 | locus YOR265W, strain rbl2, active compounds read low 0.998 | locus YOR270C, strain vph1, active compounds read low 0.988 | locus YOR290C, strain snf2, active compounds read low 0.96 | locus YPL051W, strain arl3, active compounds read low 0.999 | locus YPL078C, strain atp4, active compounds read low 1 | locus YPL106C, strain sse1, active compounds read low 0.955 | locus YPL240C, strain hsp82, active compounds read low 0.995 | locus YPL256C, strain CLN2, active compounds read low 1.01

O=c1cc(-c2ccc(O)c(O)c2)oc2cc(O)cc(O)c12
inactive: [1] 1.02 | locus YCL061C, strain MRC1 (second series), active compounds read low 0.989 | locus YDR150W, strain NUM1, active compounds read low 0.964 | [2] 1.02 | [3] 1.01 | locus YGR078C, strain PAC10, active compounds read low 0.989 | locus YJR075W, strain HOC1, active compounds read low 0.984 | locus YMR263W, strain SAP30, active compounds read low 1 | [4] 1.01 | [5] 1.02 | [6] 1.03 | [7] 0.966 | locus YPL241C, strain CIN2, active compounds read low 0.997
